Laboratory results taken from ChEMBL document CHEMBL1961873, “Compounds: GSK PKIS; Assays: Nanosyn kinase panel” (2012).

What was measured:
[1] = target: T1, Inhibitor of nuclear factor kappa-B kinase subunit epsilon (Homo sapiens) (UniProt Q14164); conditions: at 1 µM;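 note: reported values are averaged percent inhibition figures against human IKKε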
T1 sequence (whole entry): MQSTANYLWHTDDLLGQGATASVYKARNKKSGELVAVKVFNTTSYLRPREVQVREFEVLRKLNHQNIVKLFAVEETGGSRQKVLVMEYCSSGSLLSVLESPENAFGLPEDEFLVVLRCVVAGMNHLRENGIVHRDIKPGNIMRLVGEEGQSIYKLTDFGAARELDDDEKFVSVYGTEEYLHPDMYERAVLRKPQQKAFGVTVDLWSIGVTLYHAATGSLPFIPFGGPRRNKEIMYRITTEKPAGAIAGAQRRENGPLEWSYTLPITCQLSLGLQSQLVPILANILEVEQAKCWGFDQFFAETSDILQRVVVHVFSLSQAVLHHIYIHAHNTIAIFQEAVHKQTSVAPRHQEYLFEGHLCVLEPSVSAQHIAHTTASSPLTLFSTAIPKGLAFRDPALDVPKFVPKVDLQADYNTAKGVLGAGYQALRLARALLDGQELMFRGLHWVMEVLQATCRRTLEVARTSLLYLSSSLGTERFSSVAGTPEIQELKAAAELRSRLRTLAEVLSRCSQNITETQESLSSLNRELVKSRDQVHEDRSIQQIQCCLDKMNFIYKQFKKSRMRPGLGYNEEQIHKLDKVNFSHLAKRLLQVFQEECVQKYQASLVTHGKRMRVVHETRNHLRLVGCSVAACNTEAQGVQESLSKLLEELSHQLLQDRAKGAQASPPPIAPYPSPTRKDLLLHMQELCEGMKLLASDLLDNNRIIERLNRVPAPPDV

[2] = target: T2, Serine/threonine-protein kinase Nek1 (Homo sapiens) (UniProt Q96PY6); conditions: at 0.1 µM
T2 sequence (whole entry): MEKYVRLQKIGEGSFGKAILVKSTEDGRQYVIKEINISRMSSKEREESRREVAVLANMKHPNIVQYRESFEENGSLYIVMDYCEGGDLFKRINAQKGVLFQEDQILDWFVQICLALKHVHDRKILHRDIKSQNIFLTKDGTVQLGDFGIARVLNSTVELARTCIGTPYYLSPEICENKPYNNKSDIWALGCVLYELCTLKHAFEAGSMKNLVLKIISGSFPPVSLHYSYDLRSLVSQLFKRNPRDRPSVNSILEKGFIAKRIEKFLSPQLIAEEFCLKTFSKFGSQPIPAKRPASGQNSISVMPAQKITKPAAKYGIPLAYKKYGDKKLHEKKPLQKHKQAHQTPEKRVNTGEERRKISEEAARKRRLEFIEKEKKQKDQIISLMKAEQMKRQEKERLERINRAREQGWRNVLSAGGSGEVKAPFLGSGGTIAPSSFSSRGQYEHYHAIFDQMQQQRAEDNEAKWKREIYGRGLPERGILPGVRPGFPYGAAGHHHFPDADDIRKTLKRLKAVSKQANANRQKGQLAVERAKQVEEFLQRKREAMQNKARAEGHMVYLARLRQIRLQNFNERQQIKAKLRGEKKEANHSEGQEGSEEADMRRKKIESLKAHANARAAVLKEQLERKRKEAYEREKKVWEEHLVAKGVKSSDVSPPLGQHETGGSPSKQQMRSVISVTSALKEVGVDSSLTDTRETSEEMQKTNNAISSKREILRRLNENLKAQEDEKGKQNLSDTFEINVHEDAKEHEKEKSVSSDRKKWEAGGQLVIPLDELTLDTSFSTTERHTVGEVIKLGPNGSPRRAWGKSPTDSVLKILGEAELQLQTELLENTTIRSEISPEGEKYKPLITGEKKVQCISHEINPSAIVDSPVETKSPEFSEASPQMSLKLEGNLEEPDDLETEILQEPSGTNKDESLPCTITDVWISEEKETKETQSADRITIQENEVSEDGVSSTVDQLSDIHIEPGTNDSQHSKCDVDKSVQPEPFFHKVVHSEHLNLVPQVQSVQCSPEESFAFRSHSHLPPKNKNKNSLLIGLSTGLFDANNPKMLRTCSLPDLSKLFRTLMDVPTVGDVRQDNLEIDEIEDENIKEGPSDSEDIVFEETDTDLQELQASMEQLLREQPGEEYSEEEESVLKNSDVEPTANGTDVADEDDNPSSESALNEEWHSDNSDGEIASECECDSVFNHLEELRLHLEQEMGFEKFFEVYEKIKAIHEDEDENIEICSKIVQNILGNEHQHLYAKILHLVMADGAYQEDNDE

[3] = target: T2, Serine/threonine-protein kinase Nek1 (Homo sapiens); conditions: at 1 µM
[4] = target: T3, Serine/threonine-protein kinase Nek2 (Homo sapiens) (UniProt P51955); conditions: at 0.1 µM
T3 sequence (whole entry): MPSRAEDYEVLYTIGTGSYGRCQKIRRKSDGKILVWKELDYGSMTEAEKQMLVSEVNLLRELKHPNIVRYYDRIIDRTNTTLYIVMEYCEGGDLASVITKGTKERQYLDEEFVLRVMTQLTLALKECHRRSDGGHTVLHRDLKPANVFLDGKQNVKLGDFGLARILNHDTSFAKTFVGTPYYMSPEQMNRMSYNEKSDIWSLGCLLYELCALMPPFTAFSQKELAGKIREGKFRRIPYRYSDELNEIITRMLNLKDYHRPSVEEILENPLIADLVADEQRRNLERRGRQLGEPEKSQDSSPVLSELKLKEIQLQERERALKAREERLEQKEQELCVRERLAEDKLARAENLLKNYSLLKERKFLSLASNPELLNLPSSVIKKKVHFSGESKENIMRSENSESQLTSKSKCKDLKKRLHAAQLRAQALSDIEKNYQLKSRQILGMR

[5] = target: T3, Serine/threonine-protein kinase Nek2 (Homo sapiens); conditions: at 1 µM
[6] = target: Serine/threonine-protein kinase Nek6 (Homo sapiens) (UniProt Q9HC98); conditions: at 0.1 µM
Sequence of Serine/threonine-protein kinase Nek6 (Homo sapiens) (Q9HC98 whole entry): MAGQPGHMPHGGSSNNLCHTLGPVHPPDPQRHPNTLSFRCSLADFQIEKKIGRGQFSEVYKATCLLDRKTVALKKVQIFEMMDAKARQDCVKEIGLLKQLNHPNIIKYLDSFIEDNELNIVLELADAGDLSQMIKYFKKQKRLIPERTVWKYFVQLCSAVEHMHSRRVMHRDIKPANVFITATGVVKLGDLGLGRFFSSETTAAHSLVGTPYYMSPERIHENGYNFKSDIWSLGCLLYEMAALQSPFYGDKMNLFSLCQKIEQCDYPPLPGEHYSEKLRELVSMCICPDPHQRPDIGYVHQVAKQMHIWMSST

[7] = target: Serine/threonine-protein kinase Nek6 (Homo sapiens) (UniProt Q9HC98); conditions: at 1 µM
[8] = target: Serine/threonine-protein kinase Nek7 (Homo sapiens) (UniProt Q8TDX7); conditions: at 0.1 µM
Sequence of Serine/threonine-protein kinase Nek7 (Homo sapiens) (Q8TDX7 whole entry, looked up): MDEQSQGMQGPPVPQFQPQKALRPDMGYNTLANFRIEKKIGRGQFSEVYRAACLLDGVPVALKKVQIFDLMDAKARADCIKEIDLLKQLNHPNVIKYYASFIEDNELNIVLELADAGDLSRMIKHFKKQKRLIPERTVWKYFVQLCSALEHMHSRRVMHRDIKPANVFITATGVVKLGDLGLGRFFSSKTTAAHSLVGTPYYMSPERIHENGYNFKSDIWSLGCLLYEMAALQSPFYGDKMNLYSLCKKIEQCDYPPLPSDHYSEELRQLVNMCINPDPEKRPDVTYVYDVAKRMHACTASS

[9] = target: Serine/threonine-protein kinase Nek7 (Homo sapiens) (UniProt Q8TDX7); conditions: at 1 µM
[10] = target: T4, Serine/threonine-protein kinase Nek9 (Homo sapiens) (UniProt Q8TD19); conditions: at 0.1 µM
T4 sequence (whole entry): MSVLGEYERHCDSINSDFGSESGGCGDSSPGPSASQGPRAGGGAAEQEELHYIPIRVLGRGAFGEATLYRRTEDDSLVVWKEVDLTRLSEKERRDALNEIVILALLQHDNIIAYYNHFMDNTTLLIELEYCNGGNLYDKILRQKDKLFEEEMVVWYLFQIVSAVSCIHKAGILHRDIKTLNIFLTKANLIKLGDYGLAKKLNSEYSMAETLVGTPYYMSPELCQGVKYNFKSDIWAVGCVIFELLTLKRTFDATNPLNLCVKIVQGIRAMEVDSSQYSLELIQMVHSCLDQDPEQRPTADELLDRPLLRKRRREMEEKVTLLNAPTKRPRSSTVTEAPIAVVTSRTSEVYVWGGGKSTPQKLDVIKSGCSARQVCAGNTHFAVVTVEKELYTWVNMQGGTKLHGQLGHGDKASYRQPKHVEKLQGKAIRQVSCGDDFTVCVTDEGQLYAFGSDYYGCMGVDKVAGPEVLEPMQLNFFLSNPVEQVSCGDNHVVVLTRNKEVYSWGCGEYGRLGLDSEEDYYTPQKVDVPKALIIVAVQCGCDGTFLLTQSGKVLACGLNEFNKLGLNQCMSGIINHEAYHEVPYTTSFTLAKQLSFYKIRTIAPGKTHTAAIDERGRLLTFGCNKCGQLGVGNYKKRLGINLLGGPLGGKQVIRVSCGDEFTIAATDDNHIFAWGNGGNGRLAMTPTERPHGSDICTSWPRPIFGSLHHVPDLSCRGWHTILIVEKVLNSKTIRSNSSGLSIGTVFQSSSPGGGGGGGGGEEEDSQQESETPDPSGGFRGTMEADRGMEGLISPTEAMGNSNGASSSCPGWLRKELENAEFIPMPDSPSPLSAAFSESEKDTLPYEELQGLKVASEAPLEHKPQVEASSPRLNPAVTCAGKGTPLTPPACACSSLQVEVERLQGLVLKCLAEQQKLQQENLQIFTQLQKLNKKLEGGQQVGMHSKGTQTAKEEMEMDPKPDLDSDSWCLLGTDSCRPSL

[11] = target: T4, Serine/threonine-protein kinase Nek9 (Homo sapiens); conditions: at 1 µM
[12] = target: Serine/threonine-protein kinase PLK1 (Homo sapiens) (UniProt P53350); conditions: at 0.1 µM
Sequence of Serine/threonine-protein kinase PLK1 (Homo sapiens) (P53350 whole entry): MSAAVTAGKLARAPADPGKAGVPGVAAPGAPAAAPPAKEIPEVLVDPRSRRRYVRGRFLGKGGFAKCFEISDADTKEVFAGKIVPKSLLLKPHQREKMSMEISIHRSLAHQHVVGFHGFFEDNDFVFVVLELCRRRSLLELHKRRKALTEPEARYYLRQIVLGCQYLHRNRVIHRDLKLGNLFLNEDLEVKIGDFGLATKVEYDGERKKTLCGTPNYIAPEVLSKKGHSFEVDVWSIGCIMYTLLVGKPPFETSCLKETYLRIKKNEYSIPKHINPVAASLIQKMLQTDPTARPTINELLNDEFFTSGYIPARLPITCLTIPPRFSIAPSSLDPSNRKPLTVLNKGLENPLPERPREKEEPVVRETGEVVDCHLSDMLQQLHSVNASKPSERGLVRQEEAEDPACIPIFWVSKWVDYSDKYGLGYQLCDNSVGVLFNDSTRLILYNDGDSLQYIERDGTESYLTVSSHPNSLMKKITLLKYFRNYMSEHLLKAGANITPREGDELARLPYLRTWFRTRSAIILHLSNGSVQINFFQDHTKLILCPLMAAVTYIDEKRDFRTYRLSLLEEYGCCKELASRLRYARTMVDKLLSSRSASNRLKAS

[13] = target: Serine/threonine-protein kinase PLK1 (Homo sapiens) (UniProt P53350); conditions: at 1 µM
[14] = target: T5, Dual specificity protein kinase TTK (Homo sapiens) (UniProt P33981); conditions: at 0.1 µM
T5 sequence (whole entry): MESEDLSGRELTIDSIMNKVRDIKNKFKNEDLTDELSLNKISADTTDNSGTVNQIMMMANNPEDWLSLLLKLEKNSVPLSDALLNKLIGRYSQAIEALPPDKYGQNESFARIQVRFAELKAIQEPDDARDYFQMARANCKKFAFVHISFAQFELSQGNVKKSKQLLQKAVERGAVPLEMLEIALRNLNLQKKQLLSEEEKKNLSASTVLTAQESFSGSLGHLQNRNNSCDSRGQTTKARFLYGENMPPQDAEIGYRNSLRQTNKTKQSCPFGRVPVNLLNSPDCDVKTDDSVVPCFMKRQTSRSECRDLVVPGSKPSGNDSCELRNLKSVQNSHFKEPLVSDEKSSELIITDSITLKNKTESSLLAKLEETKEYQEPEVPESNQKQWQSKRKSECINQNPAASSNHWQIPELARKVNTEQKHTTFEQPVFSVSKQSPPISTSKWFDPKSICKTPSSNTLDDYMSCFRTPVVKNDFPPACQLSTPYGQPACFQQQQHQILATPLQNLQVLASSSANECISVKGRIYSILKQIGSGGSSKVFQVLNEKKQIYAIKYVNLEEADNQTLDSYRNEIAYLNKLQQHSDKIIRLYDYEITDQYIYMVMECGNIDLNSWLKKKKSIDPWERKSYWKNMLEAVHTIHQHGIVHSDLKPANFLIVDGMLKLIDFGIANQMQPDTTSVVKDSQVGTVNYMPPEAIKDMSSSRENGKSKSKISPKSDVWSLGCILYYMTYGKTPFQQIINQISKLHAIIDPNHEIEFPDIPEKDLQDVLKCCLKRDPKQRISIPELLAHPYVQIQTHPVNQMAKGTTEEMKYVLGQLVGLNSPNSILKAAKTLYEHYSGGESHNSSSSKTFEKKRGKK

[15] = system: T6, Receptor-type tyrosine-protein kinase FLT3 (Homo sapiens), P36888 [D835Y]; conditions: at 1 µM
T6 sequence (whole entry): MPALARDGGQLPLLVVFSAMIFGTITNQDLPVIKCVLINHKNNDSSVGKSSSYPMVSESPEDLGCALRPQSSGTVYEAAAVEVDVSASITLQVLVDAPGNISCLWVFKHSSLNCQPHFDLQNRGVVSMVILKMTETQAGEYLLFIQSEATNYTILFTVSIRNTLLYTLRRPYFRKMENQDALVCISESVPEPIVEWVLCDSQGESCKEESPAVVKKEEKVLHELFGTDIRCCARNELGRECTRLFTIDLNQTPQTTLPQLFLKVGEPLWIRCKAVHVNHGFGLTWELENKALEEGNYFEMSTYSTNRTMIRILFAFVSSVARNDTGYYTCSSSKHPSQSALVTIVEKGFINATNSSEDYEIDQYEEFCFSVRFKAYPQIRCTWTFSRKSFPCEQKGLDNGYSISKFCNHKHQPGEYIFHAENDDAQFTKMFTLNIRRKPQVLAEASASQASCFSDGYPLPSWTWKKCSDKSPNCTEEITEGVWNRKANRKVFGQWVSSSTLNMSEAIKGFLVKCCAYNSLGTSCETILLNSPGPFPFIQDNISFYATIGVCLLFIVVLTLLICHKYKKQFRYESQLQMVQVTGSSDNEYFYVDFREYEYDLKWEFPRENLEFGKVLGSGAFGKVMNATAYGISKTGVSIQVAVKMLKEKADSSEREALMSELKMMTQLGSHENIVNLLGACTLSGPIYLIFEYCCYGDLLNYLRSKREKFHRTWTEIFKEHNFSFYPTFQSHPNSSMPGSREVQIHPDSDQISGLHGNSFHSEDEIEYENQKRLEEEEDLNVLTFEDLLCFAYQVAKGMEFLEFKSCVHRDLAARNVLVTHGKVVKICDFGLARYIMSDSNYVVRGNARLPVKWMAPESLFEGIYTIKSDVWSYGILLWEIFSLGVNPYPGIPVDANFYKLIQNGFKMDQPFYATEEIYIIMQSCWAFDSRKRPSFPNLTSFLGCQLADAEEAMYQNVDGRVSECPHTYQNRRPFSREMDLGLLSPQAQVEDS

[16] = target: Vascular endothelial growth factor receptor 3 (Homo sapiens) (UniProt P35916); conditions: at 0.1 µM
Sequence of Vascular endothelial growth factor receptor 3 (Homo sapiens) (P35916 whole entry): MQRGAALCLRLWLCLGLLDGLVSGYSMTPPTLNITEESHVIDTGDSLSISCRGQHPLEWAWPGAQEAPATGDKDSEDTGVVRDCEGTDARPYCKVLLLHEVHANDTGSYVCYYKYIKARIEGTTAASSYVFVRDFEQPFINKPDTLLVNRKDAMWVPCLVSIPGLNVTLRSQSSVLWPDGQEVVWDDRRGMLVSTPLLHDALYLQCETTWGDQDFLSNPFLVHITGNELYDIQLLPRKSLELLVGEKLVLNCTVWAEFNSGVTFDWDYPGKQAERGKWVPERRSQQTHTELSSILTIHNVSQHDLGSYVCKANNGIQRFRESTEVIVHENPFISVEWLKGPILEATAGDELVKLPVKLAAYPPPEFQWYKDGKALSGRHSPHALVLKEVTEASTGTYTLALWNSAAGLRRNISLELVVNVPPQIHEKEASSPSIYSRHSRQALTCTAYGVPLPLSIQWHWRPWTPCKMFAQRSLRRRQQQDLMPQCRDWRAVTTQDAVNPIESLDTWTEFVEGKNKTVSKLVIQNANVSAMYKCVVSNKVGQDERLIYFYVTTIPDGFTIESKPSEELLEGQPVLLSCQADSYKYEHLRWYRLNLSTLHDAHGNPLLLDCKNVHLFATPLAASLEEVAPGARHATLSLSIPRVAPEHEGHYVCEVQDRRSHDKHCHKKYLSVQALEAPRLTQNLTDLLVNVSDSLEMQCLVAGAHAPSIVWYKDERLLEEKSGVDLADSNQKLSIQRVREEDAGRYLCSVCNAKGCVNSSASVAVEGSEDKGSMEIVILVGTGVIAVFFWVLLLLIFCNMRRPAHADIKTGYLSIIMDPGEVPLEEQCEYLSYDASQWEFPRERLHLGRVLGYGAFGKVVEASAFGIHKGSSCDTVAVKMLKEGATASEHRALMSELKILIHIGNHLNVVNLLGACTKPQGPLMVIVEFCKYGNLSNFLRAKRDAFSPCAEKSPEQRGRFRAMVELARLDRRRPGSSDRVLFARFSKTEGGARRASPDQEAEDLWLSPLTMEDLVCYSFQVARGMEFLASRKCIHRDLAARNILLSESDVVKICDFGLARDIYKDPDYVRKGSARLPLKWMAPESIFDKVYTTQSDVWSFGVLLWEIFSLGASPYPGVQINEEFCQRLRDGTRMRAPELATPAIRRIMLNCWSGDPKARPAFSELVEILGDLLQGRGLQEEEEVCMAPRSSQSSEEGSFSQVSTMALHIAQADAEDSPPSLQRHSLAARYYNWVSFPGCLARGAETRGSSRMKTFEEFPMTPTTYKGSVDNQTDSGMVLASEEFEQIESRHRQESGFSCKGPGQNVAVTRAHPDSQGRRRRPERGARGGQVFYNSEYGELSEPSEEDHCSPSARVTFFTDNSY

[17] = target: Vascular endothelial growth factor receptor 3 (Homo sapiens) (UniProt P35916); conditions: at 1 µM
[18] = target: Macrophage colony-stimulating factor 1 receptor (Homo sapiens) (UniProt P07333); conditions: at 0.1 µM
Sequence of Macrophage colony-stimulating factor 1 receptor (Homo sapiens) (P07333 whole entry): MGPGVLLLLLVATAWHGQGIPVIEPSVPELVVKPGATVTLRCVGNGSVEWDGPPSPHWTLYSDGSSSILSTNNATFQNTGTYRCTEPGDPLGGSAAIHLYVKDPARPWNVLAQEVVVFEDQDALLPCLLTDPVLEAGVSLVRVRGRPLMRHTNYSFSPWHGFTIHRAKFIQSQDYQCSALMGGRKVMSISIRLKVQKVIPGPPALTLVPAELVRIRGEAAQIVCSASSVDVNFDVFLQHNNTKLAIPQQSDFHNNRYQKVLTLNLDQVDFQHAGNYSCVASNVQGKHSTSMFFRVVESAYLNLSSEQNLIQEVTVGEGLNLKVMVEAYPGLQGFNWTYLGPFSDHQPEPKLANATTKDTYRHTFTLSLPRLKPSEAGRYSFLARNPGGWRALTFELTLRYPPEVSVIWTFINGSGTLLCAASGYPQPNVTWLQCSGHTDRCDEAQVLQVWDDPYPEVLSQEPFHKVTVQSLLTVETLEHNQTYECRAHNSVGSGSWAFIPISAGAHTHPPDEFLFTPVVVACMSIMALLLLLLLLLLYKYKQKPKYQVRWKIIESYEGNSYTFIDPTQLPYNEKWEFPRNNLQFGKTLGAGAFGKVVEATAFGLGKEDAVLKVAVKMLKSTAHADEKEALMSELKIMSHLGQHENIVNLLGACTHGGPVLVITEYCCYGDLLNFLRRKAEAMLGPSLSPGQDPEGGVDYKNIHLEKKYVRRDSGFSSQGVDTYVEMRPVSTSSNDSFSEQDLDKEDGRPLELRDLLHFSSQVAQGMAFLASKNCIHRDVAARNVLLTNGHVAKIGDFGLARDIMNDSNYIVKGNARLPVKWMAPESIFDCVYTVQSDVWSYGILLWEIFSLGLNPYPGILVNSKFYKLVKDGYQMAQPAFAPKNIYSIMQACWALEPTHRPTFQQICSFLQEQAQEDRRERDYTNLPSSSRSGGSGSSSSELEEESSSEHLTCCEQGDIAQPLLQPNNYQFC

[19] = target: Macrophage colony-stimulating factor 1 receptor (Homo sapiens) (UniProt P07333); conditions: at 1 µM
[20] = target: Tyrosine-protein kinase Fyn (Homo sapiens) (UniProt P06241); conditions: at 0.1 µM
Sequence of Tyrosine-protein kinase Fyn (Homo sapiens) (P06241 2-537 limits assumed): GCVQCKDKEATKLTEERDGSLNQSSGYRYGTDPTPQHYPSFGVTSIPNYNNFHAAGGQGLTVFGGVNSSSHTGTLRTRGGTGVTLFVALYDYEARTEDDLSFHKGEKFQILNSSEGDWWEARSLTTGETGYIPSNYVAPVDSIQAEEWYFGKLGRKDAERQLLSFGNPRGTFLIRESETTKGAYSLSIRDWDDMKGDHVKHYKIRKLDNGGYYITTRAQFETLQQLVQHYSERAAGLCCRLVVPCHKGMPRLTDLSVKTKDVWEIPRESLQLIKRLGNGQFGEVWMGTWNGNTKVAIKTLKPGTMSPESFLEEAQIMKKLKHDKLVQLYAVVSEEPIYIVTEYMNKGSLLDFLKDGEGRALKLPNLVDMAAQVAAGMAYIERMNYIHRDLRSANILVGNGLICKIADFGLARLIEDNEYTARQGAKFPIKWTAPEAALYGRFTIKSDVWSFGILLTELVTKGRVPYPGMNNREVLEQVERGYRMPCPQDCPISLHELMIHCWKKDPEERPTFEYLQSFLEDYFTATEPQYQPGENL

SMILES | inhibition [1] [%] | inhibition [2] [%] | inhibition [3] [%] | inhibition [4] [%] | inhibition [5] [%] | inhibition [6] [%] | inhibition [7] [%] | inhibition [8] [%] | inhibition [9] [%] | inhibition [10] [%] | inhibition [11] [%] | inhibition [12] [%] | inhibition [13] [%] | inhibition [14] [%] | inhibition [15] [%] | inhibition [16] [%] | inhibition [17] [%] | inhibition [18] [%] | inhibition [19] [%] | inhibition [20] [%]
Fc1ccc(-c2cc(-c3c[nH]nc3-c3ccccn3)ccn2)cc1 | 7.34 | 2.81 | 0.44 | 4.38 | 3.61 | 4.06 | 7.77 | 6.08 | 4.43 | 7.41 | 12.6 | 3.3 | 3.1 | 11.3 | 0.71 | -1.38 | 1.05 | 0.08 | 3.27 | 3.45
CN1CCC(n2cnc(-c3ccc(F)cc3)c2-c2ccnc(Nc3ccccc3)n2)CC1 | 6.75 | 1.95 | 2.29 | 2.54 | 3.52 | 4.42 | 3.58 | 2.94 | 2.65 | 5.58 | 10.1 | 6.81 | 2.65 | 9.56 | 2.38 | 0.02 | 1.32 | -1.19 | 4.11 | 0.05
CNC(=O)c1cncc(/C=C/c2ccccc2Cl)c1 | 2.69 | -0.35 | 1.83 | -0.6 | -0.78 | 1.4 | 5.65 | -1.23 | -1.28 | 1.21 | 3.22 | -0.94 | -0.72 | 1.16 | 7.46 | 15.2 | 13.6 | 3.45 | 4.05 | 2.42
